# Assay results as given in PMC7862700, “An all-to-all approach to the identification of sequence-specific readers for epigenetic DNA modifications on cytosine”.
# Legend:
# Assay in all cases: DAPPL (digital affinity profiling via proximity ligation, sequencing); 10 mM Tris-HCl pH 7.5, 50 mM NaCl, 1 mM DTT, 4% glycerol, room temperature, 30 min; GST-TFs on glutathione beads, 16-mer random dsDNA library, 0.1% formaldehyde crosslink after washing; high values mean tight binding
# FEV = target: T1, FEV (Homo sapiens, UniProt Q99581 1-238); conditions: protein: recombinant; tags: N-terminal GST; dsDNA, one strand shown
# T1 sequence: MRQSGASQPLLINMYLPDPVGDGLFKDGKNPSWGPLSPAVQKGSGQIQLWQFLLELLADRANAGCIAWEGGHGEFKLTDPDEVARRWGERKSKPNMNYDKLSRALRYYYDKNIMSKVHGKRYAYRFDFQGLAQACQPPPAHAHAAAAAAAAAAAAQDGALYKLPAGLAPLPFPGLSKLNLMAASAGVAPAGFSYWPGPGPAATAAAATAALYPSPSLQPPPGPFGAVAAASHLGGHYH
# Summary of the method: (§1)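 The binding signal reported is, for every hexamer, its read frequency for a factor over its read frequency for the tag-only sample. Reads came from pools of yeast-expressed, GST-fused human transcription factors on glutathione beads, barcoded with DNA and mixed with that sample, which were incubated with 200 nmole of a random double-stranded 16-mer DNA library in Tris/NaCl/DTT/glycerol buffer at room temperature for 30 min. After washing, the pools were crosslinked with 0.1% formaldehyde, proximity-ligated with BsaI/T4 ligase for 1 h at 37 °C, PCR-amplified and sequenced on an Illumina NextSeq500.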
# ETV5 = ETV5 (Homo sapiens, UniProt P41161 1-510); conditions: protein: recombinant; tags: N-terminal GST; dsDNA, one strand shown
# ETV5, sequence (P41161 whole entry): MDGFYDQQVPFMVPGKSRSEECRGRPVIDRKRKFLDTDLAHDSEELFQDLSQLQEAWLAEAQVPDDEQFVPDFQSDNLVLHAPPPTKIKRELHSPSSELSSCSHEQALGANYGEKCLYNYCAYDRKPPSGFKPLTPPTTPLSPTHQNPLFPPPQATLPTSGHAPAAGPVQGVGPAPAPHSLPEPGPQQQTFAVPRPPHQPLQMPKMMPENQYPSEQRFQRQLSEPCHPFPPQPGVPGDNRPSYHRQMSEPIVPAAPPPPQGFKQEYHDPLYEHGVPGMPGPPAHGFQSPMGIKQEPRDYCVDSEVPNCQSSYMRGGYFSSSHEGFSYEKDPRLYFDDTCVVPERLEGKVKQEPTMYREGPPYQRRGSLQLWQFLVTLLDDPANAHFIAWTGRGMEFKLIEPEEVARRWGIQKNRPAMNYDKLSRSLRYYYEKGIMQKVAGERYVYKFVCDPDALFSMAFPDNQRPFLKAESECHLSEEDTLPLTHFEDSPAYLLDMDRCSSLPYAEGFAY
# Summary of the method: as §1
# HSF1 = HSF1 (Homo sapiens, UniProt Q00613 1-529); conditions: protein: recombinant; tags: N-terminal GST; chain copies: 3; dsDNA, one strand shown
# HSF1, sequence (Q00613 whole entry): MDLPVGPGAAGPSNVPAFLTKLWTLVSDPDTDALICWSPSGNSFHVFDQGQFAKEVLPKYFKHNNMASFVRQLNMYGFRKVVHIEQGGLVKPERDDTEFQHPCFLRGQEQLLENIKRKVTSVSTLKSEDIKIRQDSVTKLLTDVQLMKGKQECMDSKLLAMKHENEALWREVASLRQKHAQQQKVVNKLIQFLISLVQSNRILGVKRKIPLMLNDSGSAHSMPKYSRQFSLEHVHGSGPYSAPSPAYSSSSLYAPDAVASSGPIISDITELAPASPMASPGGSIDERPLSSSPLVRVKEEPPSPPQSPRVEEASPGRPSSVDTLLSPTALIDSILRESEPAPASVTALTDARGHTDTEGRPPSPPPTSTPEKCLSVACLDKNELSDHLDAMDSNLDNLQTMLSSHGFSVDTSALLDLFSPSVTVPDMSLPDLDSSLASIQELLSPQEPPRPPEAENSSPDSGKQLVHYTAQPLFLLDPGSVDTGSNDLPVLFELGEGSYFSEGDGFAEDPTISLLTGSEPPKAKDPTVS
# Summary of the method: as §1
# SPIC = target: T2, SPIC (Homo sapiens, UniProt Q8N5J4 1-248); conditions: protein: recombinant; tags: N-terminal GST; dsDNA, one strand shown
# T2 sequence: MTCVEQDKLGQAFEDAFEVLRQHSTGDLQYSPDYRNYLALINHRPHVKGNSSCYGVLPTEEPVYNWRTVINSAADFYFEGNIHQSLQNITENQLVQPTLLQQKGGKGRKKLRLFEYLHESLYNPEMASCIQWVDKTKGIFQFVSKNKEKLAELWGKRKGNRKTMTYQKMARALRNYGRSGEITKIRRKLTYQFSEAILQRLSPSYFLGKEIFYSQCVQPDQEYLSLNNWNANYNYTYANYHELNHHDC
# Summary of the method: as §1
# ELF4 = ELF4 (Homo sapiens, UniProt Q99607 1-663); conditions: protein: recombinant; tags: N-terminal GST; dsDNA, one strand shown
# ELF4, sequence (Q99607 whole entry): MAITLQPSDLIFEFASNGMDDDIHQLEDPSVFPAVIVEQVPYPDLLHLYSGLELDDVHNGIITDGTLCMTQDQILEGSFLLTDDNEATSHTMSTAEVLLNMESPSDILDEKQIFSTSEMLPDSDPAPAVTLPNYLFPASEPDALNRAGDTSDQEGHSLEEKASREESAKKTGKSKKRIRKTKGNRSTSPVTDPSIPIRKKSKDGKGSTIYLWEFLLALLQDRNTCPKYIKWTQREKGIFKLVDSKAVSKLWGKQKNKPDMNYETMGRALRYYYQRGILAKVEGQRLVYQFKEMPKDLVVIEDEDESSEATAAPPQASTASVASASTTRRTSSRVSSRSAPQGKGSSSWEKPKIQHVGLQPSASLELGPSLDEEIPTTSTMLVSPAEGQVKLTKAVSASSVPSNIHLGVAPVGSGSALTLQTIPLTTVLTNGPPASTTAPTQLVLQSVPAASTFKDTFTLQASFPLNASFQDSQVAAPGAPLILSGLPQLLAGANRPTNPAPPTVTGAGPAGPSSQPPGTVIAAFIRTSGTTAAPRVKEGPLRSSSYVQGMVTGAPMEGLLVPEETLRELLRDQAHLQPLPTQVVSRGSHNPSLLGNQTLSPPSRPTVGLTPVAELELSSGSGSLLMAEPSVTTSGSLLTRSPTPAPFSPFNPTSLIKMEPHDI
# Summary of the method: as §1
# ELK4 = target: T3, ELK4 (Homo sapiens, UniProt P28324-2 1-405); conditions: protein: recombinant; tags: N-terminal GST; dsDNA, one strand shown
# T3 sequence: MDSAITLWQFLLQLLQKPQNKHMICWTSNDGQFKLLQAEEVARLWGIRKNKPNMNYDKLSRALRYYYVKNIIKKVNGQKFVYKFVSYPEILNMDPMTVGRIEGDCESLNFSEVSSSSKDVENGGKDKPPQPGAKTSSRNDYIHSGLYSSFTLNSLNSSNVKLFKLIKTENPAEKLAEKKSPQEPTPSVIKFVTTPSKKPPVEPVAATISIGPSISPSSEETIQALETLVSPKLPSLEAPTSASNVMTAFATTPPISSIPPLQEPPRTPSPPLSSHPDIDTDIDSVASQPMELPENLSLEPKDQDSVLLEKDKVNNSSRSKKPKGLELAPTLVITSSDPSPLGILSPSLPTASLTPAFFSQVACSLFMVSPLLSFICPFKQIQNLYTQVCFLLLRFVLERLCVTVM
# Summary of the method: as §1
# ETV2 = target: T4, ETV2 (Homo sapiens, UniProt O00321 1-342); conditions: protein: recombinant; tags: N-terminal GST; dsDNA, one strand shown
# T4 sequence: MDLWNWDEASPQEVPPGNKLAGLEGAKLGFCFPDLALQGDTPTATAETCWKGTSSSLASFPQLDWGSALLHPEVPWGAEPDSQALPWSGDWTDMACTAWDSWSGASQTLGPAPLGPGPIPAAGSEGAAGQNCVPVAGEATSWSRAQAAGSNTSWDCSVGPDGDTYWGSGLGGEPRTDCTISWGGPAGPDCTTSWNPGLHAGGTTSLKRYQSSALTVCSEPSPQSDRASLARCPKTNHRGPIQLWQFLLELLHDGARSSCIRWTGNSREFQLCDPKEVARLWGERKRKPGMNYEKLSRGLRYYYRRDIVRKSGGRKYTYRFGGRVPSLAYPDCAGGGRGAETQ
# Summary of the method: as §1
# ELF3 = target: T5, ELF3 (Homo sapiens, UniProt P78545 1-371); conditions: protein: recombinant; tags: N-terminal GST; dsDNA, one strand shown
# T5 sequence: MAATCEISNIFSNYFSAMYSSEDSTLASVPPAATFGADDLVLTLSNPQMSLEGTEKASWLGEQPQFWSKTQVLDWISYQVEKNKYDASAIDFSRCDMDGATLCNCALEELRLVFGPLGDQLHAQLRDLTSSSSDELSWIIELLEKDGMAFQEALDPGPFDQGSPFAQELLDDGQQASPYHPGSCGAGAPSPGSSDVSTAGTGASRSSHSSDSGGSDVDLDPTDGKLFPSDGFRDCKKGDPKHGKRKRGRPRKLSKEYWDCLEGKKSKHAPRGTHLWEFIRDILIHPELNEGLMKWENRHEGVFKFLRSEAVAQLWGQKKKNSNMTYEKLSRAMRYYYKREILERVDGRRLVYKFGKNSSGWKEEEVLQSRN
# Summary of the method: as §1
# ETV1 = ETV1 (Homo sapiens, UniProt P50549 1-477); conditions: protein: recombinant; tags: N-terminal GST; dsDNA, one strand shown
# ETV1, sequence (P50549 whole entry): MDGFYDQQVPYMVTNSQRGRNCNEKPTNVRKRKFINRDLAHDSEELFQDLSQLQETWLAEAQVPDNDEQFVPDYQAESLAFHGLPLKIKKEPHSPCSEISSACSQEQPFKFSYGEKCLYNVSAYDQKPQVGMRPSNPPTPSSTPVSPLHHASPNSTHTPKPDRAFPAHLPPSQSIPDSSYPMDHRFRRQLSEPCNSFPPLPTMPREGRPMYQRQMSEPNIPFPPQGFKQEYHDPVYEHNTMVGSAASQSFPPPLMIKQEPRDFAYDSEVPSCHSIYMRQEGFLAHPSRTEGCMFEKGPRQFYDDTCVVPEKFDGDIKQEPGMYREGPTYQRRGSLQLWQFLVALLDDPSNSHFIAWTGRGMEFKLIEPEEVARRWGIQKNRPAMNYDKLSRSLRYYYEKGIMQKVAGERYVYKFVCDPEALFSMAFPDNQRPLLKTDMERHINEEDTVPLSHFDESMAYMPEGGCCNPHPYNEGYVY
# Summary of the method: as §1
# ERF = target: T6, ERF (Homo sapiens, UniProt P50548 1-548); conditions: protein: recombinant; tags: N-terminal GST; dsDNA, one strand shown
# T6 sequence: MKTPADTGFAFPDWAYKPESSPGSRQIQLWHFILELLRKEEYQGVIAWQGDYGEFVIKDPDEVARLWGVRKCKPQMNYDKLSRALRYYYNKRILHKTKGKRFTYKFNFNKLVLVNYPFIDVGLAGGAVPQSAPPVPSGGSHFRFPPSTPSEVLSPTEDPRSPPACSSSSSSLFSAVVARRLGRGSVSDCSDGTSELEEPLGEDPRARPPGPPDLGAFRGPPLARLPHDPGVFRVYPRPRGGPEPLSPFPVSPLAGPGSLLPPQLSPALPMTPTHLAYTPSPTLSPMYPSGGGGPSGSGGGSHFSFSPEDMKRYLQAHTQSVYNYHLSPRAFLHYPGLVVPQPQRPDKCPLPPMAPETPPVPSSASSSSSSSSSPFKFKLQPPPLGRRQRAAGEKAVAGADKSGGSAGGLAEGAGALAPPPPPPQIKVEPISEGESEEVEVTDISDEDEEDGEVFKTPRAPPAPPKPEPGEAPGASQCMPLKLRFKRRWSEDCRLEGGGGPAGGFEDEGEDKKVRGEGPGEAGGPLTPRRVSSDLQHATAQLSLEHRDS
# Summary of the method: as §1
# ETV3L = target: T7, ETV3L (Homo sapiens, UniProt Q6ZN32 1-361); conditions: protein: recombinant; tags: N-terminal GST; dsDNA, one strand shown
# T7 sequence: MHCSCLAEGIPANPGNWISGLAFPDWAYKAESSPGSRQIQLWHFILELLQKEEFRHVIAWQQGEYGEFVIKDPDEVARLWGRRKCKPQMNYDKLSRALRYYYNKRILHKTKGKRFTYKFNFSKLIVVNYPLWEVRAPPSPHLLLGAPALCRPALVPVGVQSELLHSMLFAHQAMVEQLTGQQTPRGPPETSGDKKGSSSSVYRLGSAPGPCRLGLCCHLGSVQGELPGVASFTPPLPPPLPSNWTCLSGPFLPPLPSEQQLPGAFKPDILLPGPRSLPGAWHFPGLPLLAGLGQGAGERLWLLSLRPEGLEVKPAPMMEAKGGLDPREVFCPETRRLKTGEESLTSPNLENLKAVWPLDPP
# Summary of the method: as §1
# ETS2 = target: T8, ETS2 (Homo sapiens, UniProt P15036 1-469); conditions: protein: recombinant; tags: N-terminal GST; dsDNA, one strand shown
# T8 sequence: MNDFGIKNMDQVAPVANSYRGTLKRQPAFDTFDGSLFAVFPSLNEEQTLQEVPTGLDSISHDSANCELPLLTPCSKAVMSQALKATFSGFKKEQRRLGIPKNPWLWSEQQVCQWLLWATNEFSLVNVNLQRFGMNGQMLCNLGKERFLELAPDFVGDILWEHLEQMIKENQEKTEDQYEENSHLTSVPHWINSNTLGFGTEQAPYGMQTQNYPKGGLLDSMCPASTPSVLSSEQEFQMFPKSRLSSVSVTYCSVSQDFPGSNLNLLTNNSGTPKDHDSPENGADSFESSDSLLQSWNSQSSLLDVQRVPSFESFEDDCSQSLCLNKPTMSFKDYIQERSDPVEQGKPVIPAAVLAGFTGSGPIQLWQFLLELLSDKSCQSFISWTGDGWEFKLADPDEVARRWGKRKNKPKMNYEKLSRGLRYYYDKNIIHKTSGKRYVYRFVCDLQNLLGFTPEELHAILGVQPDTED
# Summary of the method: as §1
# SPDEF = target: T9, SPDEF (Homo sapiens, UniProt O95238 1-335); conditions: protein: recombinant; tags: N-terminal GST; dsDNA, one strand shown
# T9 sequence: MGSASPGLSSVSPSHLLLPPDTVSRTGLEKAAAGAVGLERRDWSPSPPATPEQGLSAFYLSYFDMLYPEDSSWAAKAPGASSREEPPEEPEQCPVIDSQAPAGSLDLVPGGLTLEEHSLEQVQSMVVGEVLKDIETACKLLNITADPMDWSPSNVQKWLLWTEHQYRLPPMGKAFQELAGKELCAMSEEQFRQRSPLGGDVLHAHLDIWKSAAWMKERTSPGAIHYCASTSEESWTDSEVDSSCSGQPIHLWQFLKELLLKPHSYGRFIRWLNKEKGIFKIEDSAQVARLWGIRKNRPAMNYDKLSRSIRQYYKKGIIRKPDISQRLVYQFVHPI
# Summary of the method: as §1
# ETV7 = target: T10, ETV7 (Homo sapiens, UniProt Q9Y603 1-341); conditions: protein: recombinant; tags: N-terminal GST; dsDNA, one strand shown
# T10 sequence: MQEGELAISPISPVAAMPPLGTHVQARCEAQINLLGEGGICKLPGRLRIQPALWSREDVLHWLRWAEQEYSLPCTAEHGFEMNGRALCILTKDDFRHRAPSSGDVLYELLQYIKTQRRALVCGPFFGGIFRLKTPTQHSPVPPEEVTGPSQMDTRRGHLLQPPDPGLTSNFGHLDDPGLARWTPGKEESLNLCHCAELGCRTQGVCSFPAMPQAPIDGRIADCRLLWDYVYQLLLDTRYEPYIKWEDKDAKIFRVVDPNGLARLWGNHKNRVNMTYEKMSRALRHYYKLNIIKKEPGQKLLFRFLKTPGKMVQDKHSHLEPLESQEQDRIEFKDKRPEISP
# Summary of the method: as §1
# ELF5 = target: T11, ELF5 (Homo sapiens, UniProt Q9UKW6-2 1-255); conditions: protein: recombinant; tags: N-terminal GST; dsDNA, one strand shown
# T11 sequence: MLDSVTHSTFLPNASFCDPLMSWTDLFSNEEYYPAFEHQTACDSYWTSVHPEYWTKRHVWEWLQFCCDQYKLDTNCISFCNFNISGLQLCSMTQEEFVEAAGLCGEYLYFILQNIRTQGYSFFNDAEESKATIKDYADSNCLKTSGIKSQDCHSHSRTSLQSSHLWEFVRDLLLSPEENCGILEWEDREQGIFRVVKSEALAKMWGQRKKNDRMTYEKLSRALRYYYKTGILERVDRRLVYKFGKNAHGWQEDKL
# Summary of the method: as §1
# ETV3 = target: T12, ETV3 (Homo sapiens, UniProt P41162-2 1-143); conditions: protein: recombinant; tags: N-terminal GST; dsDNA, one strand shown
# T12 sequence: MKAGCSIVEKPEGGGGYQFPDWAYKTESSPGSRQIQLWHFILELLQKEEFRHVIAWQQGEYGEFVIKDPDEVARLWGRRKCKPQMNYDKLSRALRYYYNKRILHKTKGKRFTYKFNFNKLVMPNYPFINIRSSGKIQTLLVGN
# Summary of the method: as §1
# ETV6 = ETV6 (Homo sapiens, UniProt P41212 1-452); conditions: protein: recombinant; tags: N-terminal GST; dsDNA, one strand shown
# ETV6, sequence (P41212 whole entry): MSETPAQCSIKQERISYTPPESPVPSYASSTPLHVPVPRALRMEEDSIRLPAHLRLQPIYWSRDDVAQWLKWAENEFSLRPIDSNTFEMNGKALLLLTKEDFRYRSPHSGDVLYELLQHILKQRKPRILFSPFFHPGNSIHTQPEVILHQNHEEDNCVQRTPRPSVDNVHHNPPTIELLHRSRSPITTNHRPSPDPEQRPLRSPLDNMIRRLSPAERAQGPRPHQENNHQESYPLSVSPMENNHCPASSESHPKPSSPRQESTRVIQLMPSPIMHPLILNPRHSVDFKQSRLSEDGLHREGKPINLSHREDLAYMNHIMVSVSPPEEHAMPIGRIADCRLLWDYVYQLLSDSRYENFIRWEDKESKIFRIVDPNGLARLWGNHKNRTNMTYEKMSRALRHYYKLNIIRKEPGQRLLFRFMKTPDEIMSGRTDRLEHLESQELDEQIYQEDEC
# Summary of the method: as §1
sequence,measurement,setting,value
CGACCA,binding signal,FEV,"1.3 fold enrichment (6-mer frequency, TF over GST control)"
same,binding signal,ETV5,"1.17 fold enrichment (6-mer frequency, TF over GST control)"
same,binding signal,HSF1,"1.14 fold enrichment (6-mer frequency, TF over GST control)"
same,binding signal,SPIC,"1.12 fold enrichment (6-mer frequency, TF over GST control)"
same,binding signal,ELF4,"1.39 fold enrichment (6-mer frequency, TF over GST control)"
same,binding signal,ELK4,"1.31 fold enrichment (6-mer frequency, TF over GST control)"
same,binding signal,ETV2,"1.35 fold enrichment (6-mer frequency, TF over GST control)"
same,binding signal,ELF3,"1.32 fold enrichment (6-mer frequency, TF over GST control)"
same,binding signal,ETV1,"1.23 fold enrichment (6-mer frequency, TF over GST control)"
same,binding signal,ERF,"1.19 fold enrichment (6-mer frequency, TF over GST control)"
same,binding signal,ETV3L,"1.33 fold enrichment (6-mer frequency, TF over GST control)"
same,binding signal,ETS2,"1.29 fold enrichment (6-mer frequency, TF over GST control)"
same,binding signal,SPDEF,"1.24 fold enrichment (6-mer frequency, TF over GST control)"
same,binding signal,ETV7,"1.16 fold enrichment (6-mer frequency, TF over GST control)"
same,binding signal,ELF5,"1.2 fold enrichment (6-mer frequency, TF over GST control)"
same,binding signal,ETV3,"1.2 fold enrichment (6-mer frequency, TF over GST control)"
same,binding signal,ETV6,"1.33 fold enrichment (6-mer frequency, TF over GST control)"
